Assay outcomes: PubChem BioAssay, several laboratories
HSF1 inhib: HSF1 inhibition | NIH3T3-HGL HSE-luciferase, MG132-induced, luminescence 8 h; active compounds read low | activity change, negative = inhibition, % at 7.5 µM (by protocol) | hit rate 0.77% among 300,000;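 active means more than half of replicate wells show activity change below -50%, luminescence cut by over half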;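 further: luciferase reports HSF-1 transcriptional activity via heat shock element; 0% = median of DMSO wells and -100% = zero luminescence signal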
HSF1 activator: increases HSF-1 driven luciferase reporter signal; NIH3T3-HGL HSF-1 luciferase reporter, MG132, 8 h; 100% = twice DMSO control signal; activation, % at 9 µM; hit rate 1.7% among 300,000; AID 504408;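 active means mean replicate activation of at least 50% with a set share of replicates each reaching 50%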;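 further: 0% = median of the neutral control wells and 100% = twice that signal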
DAX1 inh: inhibits human nuclear receptor DAX1. P51843. HEK293 Gal4-DAX1 luciferase reporter, luminescence. inhibition, % at 6.75 µM. hit rate 0.99% among 340,000. AID 504766;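 active means inhibition above the mean over all tested compounds plus 3 SD, cut at about 4.2% in these data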;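 further: 0% = DAX1-transfected cells with DMSO and 100% = empty-vector control cells with DMSO; inhibition shows as a rise in luminescence from relieved DAX1 repression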
AHR activator: activators of human aryl hydrocarbon receptor; P35869; AHR-responsive luciferase reporter cells, luminescence; activation, % at 5 µM; hit rate 2.5% among 320,000; AID 2796; in the data active means activation above about 47%;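 further: 0% = vehicle wells and 100% = reference agonist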
Target sequence (P35869 whole entry, looked up): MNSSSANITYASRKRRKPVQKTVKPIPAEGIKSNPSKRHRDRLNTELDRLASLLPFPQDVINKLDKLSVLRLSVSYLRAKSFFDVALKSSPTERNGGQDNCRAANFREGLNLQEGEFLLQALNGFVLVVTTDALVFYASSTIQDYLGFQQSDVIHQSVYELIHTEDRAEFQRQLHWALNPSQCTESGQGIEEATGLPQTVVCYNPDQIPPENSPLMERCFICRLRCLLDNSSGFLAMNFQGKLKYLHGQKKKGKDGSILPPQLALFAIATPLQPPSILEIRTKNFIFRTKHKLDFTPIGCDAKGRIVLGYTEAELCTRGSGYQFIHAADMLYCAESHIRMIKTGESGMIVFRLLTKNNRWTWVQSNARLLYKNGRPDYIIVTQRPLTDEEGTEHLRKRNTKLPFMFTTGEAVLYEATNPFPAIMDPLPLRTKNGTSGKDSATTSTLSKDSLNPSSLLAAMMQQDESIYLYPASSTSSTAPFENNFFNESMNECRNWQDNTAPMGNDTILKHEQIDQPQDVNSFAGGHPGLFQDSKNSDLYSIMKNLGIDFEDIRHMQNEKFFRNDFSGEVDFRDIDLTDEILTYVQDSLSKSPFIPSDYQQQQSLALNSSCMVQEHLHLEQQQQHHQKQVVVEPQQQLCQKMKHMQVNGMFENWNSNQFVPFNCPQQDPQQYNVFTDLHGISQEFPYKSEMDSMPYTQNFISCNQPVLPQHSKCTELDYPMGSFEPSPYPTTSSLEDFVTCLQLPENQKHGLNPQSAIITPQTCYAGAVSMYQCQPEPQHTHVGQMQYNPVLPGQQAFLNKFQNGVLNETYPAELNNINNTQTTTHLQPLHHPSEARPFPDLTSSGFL
FXN GAA850 act: activators of GAA850 frataxin (FXN) promoter; HEK293 lucGAA850 FXN promoter luciferase reporter, 24 h; percent of 10 µM SAHA response; hit rate 0.56% among 360,000; AID 540364; activation, % at 6 µM;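 active means activation above the average of all compounds screened plus 3 SD, cutoff fixed separately per campaign, cut at about 7.5% in these data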;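 further: 0% = DMSO wells and 100% = 10 µM SAHA wells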
The depositor's hits bear a star. Most compounds without a hit are left out; they make up all but 5.4% or so of the library.

How did CCC(CO)[n+]1c(C)cc(/C=C2\Sc3ccccc3N2Cc2ccccc2)cc1C (centres undefined) do in these assays?
DAX1 inh: -5.2; AHR activator: 5.3; FXN GAA850 act: 3.4

What do the screens show for `COc1cc(/C=C2\C(=N)N3N=C(S(=O)(=O)CC(C)C)SC3=NC2=O)ccc1OC(=O)c1ccco1`?
HSF1 inhib: -1.1; HSF1 activator: 5.4; AHR activator: -1.0

What do the screens show for `CN(C1CCCCC1)C(CNS(=O)(=O)c1ccccc1)c1ccccc1` (centres undefined)?
HSF1 inhib: 0.9; HSF1 activator: 5.8; DAX1 inh: 0.2; AHR activator: 0.5; FXN GAA850 act: -5.1

What do the screens show for `Cc1cc2c(cc1S(=O)(=O)N(C)Cc1ccccc1)OCC(=O)N2`?
HSF1 inhib: -2.1; HSF1 activator: -10.3; DAX1 inh: -0.3; AHR activator: 0.9; FXN GAA850 act: -0.2

How did Cc1nnc(N/N=C/c2ccccc2O)n1N do in these assays?
HSF1 inhib: 48.7; HSF1 activator: 71.3*; DAX1 inh: -2.5; AHR activator: 48.1*; FXN GAA850 act: 0.3

What do the screens show for `COc1ccc(N(CC(=O)N2CCN(Cc3ccccc3)CC2)S(C)(=O)=O)cc1Cl`?
HSF1 inhib: -8.2; HSF1 activator: -0.2; DAX1 inh: 0.4; AHR activator: -0.6; FXN GAA850 act: 2.3

Results for O=C(NCc1ccc2c(c1)OCO2)C1(S(=O)(=O)c2ccccc2)CC1 ?
HSF1 inhib: -2.0; HSF1 activator: 3.7; DAX1 inh: 0.7; AHR activator: 69.7*; FXN GAA850 act: -0.1

Results for C/C(=N\NC(=O)CCn1nnc2ccccc21)c1ccco1 ?
HSF1 inhib: -12.1; HSF1 activator: 1.7; DAX1 inh: 4.7*; AHR activator: 0.7; FXN GAA850 act: -0.9

How did Cc1[nH]n(CCC#N)c(=O)c1CC(=O)N1CCN(c2ccccc2)CC1 do in these assays?
HSF1 inhib: -53.7*; HSF1 activator: -65.3; DAX1 inh: 0.3; AHR activator: 1.9; FXN GAA850 act: -2.1

What do the screens show for `COc1ccc(S(=O)(=O)Nc2ccc3c(c2)C(=O)N([C@H](C)CO)C[C@H](C)[C@@H](CN(C)S(=O)(=O)c2ccc(F)cc2)O3)cc1`?
DAX1 inh: 0.9; AHR activator: -1.7; FXN GAA850 act: 0.4

What do the screens show for `Cc1cc(C)c(NC(=O)C2c3ccccc3Oc3ccccc32)c(C)c1`?
HSF1 inhib: 6.7; HSF1 activator: 15.7; DAX1 inh: 0.1; AHR activator: -0.6; FXN GAA850 act: 1.4

Results for COC(=O)CSc1nc2cc(C)cc(C)c2cc1C#N ?
HSF1 inhib: 30.8; HSF1 activator: 45.3; DAX1 inh: -0.6; AHR activator: 4.7; FXN GAA850 act: -1.4

Results for CC(C)(C)c1ccc(S(=O)(=O)NNC(=O)c2cc3ccccc3[nH]2)cc1 ?
HSF1 inhib: 18.1; HSF1 activator: 14.7; DAX1 inh: -1.2; AHR activator: 74.3*; FXN GAA850 act: 4.0

What do the screens show for `Cn1nnnc1SCCNCc1cccc2ccccc12`?
HSF1 inhib: 3.1; HSF1 activator: 35.0; DAX1 inh: -0.5; AHR activator: 0.3; FXN GAA850 act: 1.1

What do the screens show for `CCOC(=O)/C(=C\c1ccc(Cl)cc1)c1nc2sc(C)c(C)c2c(=O)[nH]1`?
HSF1 inhib: 184.9; HSF1 activator: 241.2*; DAX1 inh: 0.4; AHR activator: 0.3; FXN GAA850 act: 7.5

Results for COc1ccc(C(=O)NC(=S)NCc2cccnc2)cc1[N+](=O)[O-] ?
HSF1 inhib: -2.9; HSF1 activator: 7.3; DAX1 inh: -0.2; AHR activator: 76.4*; FXN GAA850 act: 1.7

How did CC(NC(=O)CCc1nnc(C2(c3ccc(Cl)cc3)CCC2)o1)C1CC1 (centres undefined) do in these assays?
HSF1 inhib: 1.5; HSF1 activator: 6.5; DAX1 inh: 4.4*; AHR activator: 1.6; FXN GAA850 act: 2.4

What do the screens show for `CCCN(C(=O)CSCC(=O)Nc1ccc(OC)cc1)c1c(N)n(Cc2ccccc2)c(=O)[nH]c1=O`?
HSF1 inhib: -1.9; HSF1 activator: 8.1; DAX1 inh: -0.9; AHR activator: -0.6; FXN GAA850 act: 3.4

How did Cc1ccc(NC(=O)CN2C(=O)NC(Cc3ccccc3)C2=O)cc1Cl (centres undefined) do in these assays?
DAX1 inh: 1.4; AHR activator: -0.7; FXN GAA850 act: -1.3

Results for C(=N\Nc1nn[nH]n1)/c1ccccc1 ?
HSF1 inhib: -8.3; HSF1 activator: -11.0; DAX1 inh: -0.4; AHR activator: 1.1; FXN GAA850 act: 3.6

How did CCc1cc(=O)oc2cc(OC(C)C(=O)NCC3CCC(C(=O)O)CC3)c(Cl)cc12 (centres undefined) do in these assays?
HSF1 inhib: -3.2; HSF1 activator: 1.3; DAX1 inh: 5.9*; AHR activator: 0.5; FXN GAA850 act: -1.0

How did COc1ccc(NC(=S)Nn2cnnc2)cc1OC do in these assays?
HSF1 inhib: 0.4; HSF1 activator: 24.5; DAX1 inh: 6.4*; AHR activator: 0.7; FXN GAA850 act: 1.6

How did O=C(CSc1nnc(SCc2ccc(Cl)cc2)s1)N/N=C/c1c[nH]c2ccccc12 do in these assays?
HSF1 inhib: 5.4; HSF1 activator: 30.9; DAX1 inh: 3.0; AHR activator: 25.7; FXN GAA850 act: 0.5

How did COc1ccc(S(=O)(=O)N2CCCOC2CNC(=O)C(=O)NCCc2ccco2)cc1C (centres undefined) do in these assays?
HSF1 inhib: -1.6; HSF1 activator: -1.2; DAX1 inh: 0.6; AHR activator: 1.5; FXN GAA850 act: -5.4

How did O=C(Cc1cccs1)Nc1cccc(-c2nc3cc4ccccc4cc3[nH]2)c1 do in these assays?
HSF1 inhib: 39.0; HSF1 activator: 74.0*; DAX1 inh: 0.6; AHR activator: 0.4; FXN GAA850 act: 4.1

How did CN(Cc1ccncn1)C(=O)C1CCC(=O)N(Cc2cccc(C(F)(F)F)c2)C1 (centres undefined) do in these assays?
HSF1 inhib: 0.6; HSF1 activator: 4.0; DAX1 inh: -0.3; AHR activator: 2.7; FXN GAA850 act: -0.1

Results for O=C(Nc1cccc(NC(=O)c2ccc([N+](=O)[O-])o2)c1)c1ccco1 ?
HSF1 inhib: 66.3; HSF1 activator: 92.6*; DAX1 inh: -2.2; AHR activator: 3.7; FXN GAA850 act: -1.3

How did CC(C)(C)c1cc(=O)n(-c2ccccc2)[nH]1 do in these assays?
DAX1 inh: -1.4; AHR activator: 0.7; FXN GAA850 act: 0.0

Results for Cc1ccc(C)c(NC(=O)C2CC(O)CN2C(=O)Oc2ccccc2)c1 (centres undefined) ?
HSF1 inhib: 45.0; HSF1 activator: 66.6*; DAX1 inh: 0.8; AHR activator: 0.7; FXN GAA850 act: 0.6

Results for Nc1ccccc1-c1nc2ccccc2[nH]1 ?
HSF1 inhib: 20.6; HSF1 activator: 17.3; DAX1 inh: 2.5; AHR activator: 55.1*; FXN GAA850 act: 1.0

How did COc1cccc(NC(=O)Nc2cccnc2)c1 do in these assays?
HSF1 inhib: 0.8; HSF1 activator: 3.8; DAX1 inh: 0.5; AHR activator: 50.2*; FXN GAA850 act: -0.8

How did Cc1cccc(C2(c3cccc(C)c3)CC2C(=O)Nc2ccc([N+](=O)[O-])cc2O)c1 (centres undefined) do in these assays?
HSF1 inhib: 4.5; HSF1 activator: 18.2; DAX1 inh: -3.1; AHR activator: 77.3*; FXN GAA850 act: -8.7
